Sampled rows, rich in hits. Any-hit rate of the full collection: about 1.7%.
TAG inh: inhibitors of triacylglycerol accumulation; inhibition, % at 12.5 µM; actives 0.66% (n = 230,000); H9c2 cells, Nile Red lipid (TAG) fluorescence; cells loaded with 200 µM oleic acid;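 active means pattern-corrected inhibition of lipid staining of at least 50% with the nuclear-stain viability signal not falling by more than 50%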;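 further: 0% = DMSO wells and 100% = triacsin C control wells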
MIN6 prolif: MIN6 beta-cell proliferation induction. MIN6 cells proliferation, ATPlite luminescence, 48 h; cells starved in 0.2% serum; 100% = growth in 10% serum. proliferation, % at 10 µM. actives 0.29% (n = 330,000);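 active means compounds whose signal lies at least 3.5 SD above the mean of all wells on their plate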;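 further: 0% = DMSO-treated cells in low-serum medium and 100% = 10% serum control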
CHT block: human CHT choline transport inhibition; B-score at 10 µM; CHT-expressing cells, membrane potential dye, choline response; stronger effect = lower value; Q9GZV3; AID 488975; actives 0.86% (n = 310,000);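 active means B-score over 3 SD under the library average, and starting fluorescence ratio not unusually high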;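 further: choline stimulus applied at its EC90 after an EC20 pre-addition; B-score computed on integrated fluorescence ratio after choline addition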
Target sequence (Q9GZV3 whole entry, looked up): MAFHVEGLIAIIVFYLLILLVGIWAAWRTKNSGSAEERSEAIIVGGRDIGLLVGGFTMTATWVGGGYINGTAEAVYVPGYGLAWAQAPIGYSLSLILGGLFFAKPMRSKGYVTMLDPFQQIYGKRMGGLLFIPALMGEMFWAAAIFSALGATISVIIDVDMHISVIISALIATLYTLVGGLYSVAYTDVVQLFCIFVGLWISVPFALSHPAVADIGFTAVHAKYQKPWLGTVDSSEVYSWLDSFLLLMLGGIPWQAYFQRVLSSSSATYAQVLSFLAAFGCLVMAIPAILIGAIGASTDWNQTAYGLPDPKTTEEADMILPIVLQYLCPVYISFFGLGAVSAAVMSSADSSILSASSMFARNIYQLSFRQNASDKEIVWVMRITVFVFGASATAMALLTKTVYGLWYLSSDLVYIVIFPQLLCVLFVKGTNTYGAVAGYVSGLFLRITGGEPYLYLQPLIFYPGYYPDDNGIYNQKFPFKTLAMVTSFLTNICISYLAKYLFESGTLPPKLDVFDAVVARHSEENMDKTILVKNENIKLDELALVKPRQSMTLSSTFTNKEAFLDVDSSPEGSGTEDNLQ
CHT allo act: allosteric activators of human choline transporter CHT; Q9GZV3; CHT-expressing cells, membrane potential dye, choline EC20; stronger effect = higher value; LV-AA mutant CHT in HEK293 cells; B-score at 10 µM; actives 0.49% (n = 310,000); AID 488977;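 active means initial fluorescence not abnormally high and integrated response B-score, plate-corrected, over 3 SD above library mean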
CHT activ conf: human CHT activation, confirmatory screen; actives 91% (n = 2,500); shares compounds with CHT allo act; activation, % at 10 µM; CHT-expressing cells, membrane potential dye fluorescence (FDSS); % of choline EC20–EC90 response window; HEK293 expressing CHT LV-AA mutant; choline added at its EC20;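 active means primary screen active, with duplicate mean activation above negative control mean plus 3 SD, cut at about 11% in these data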
HEK293 MP dye: counter-screen for CHT activators: effect in parental HEK293 cells; shares compounds with CHT allo act; membrane potential dye fluorescence (FDSS); measured after EC20 choline addition; ratio readout change at 10 µM, hits read low; actives 62% (n = 2,500); AID 623908;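 active means duplicate-averaged ratio beyond 3 SD from buffer wells, up or down, though filed actives are nearly all decreases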
* marks the source's active call; other numbers are inactive results; i = inactive; x = no result given.

SMILES | TAG inh | MIN6 prolif | CHT block | CHT allo act | CHT activ conf | HEK293 MP dye
COc1ccc(C(CCNCc2ccc(N(C)C)cc2)c2ccccc2)cc1 (centres undefined) | x | -3.7 | i | 7.02* | 9.5 | i
COc1ccc(C(C(=O)NC2CCCCC2)N(C(=O)c2cccs2)c2ccc3c(c2)OCO3)cc1 (centres undefined) | x | -3.4 | i | i | x | x
CC1CCN(CCCNC(=O)COc2cc(=O)n(C)c3ccccc23)CC1 | x | -1.1 | i | i | 42.9* | -32.9*
O=C1[C@@H](Oc2ccccc2)[C@@H](c2cccnc2)N1c1ccccc1 | 3.4 | x | x | x | x | x
CCC1=C(OC(=O)N(CC)CC)N2C(=O)OC(=NCC3CC3)[C@]2(Cc2ccccc2)[C@H]2C1=CC[C@H]1C(=O)N(c3ccccc3)C(=O)[C@H]12 | 30.0 | -9.0 | i | i | x | x
CC(=O)Nc1ccccc1NC(=O)c1cccc2ccccc12 | 0.5 | 0.0 | i | i | x | x
COc1ccc(C)cc1NC(=O)CNC(c1ccccc1)c1ccc(C)cc1 (centres undefined) | x | -6.0 | i | i | x | x
COc1ccc(/C=C2/SC(=S)N(CCC(=O)N3CCN(C)CC3)C2=O)cc1 | x | -3.8 | i | i | x | x
O=C(Nc1ccc2nc(SCc3ccc(Cl)cc3)sc2c1)c1ccccc1C(=O)N1CCOCC1 | 17.3 | -3.4 | i | i | 46.3* | i
CC[N+](CC)(CC)C/C=C/CN1CCCCC1 | x | -2.3 | i | i | 39.7* | -42.5*
Cc1cc(C)c2c(n1)nn1c(NCCOCCO)cc(C)nc21 | -1.7 | -3.4 | i | 8.53* | 74.9* | -62.5*
CCN1CCN(CC(=O)c2c(C)n(C)c3ccc(OC)cc23)CC1 | 23.2 | -1.4 | i | i | 53.1* | -33.5*
COc1ccc(NC(=O)CCCN2C(=O)C(c3ccccc3)Oc3cccnc32)c(OC)c1 (centres undefined) | x | 0.4 | i | i | x | x
CCN(CC)c1cc(C)c2cc(NC(=O)CNC(C)=O)ccc2n1 | 16.8 | -3.4 | i | 6.5* | 55.9* | -31.2*
N#Cc1ccc(-c2csc(NC3=NCCCCC3)n2)cc1 | -12.2 | x | x | x | x | x
COc1ccc2c(c1)CCCN2C(N)=Nc1ccc(Cl)cc1 | x | -3.1 | i | 6.35* | 15.7* | i
C#CCN(C[C@@H]1[C@@H](OC(=O)NCc2ccccc2)[C@@H](OC(=O)NCc2ccccc2)CN(C(=O)OC(C)C)N1C(=O)OC(C)C)S(=O)(=O)c1ccc(C)cc1 | 22.3 | x | x | x | x | x
COC(=O)c1ccc(C(=O)OC)nc1 | -1.1 | 0.4 | i | i | x | x
Cc1nc2cc(NC(=O)N3CCCC3)ccc2n1C | 9.4 | 0.0 | i | 6.55* | 26.4* | -39*
N#CC(C#N)=c1ccc2c(c1)NC1(CCCCC1)N=2 | -18.1 | -3.7 | i | 6.38* | 51.2* | -64.4*
COc1ccc(CCNC(=O)Cn2nnc(C(=O)Nc3cc(C)ccc3C)c2N)cc1OC | x | -2.2 | i | i | x | x
COc1ccc(C(=O)C2CCCN(C(=O)c3noc4c3CCCC4)C2)c(C)c1 (centres undefined) | -16.3 | -2.5 | i | i | x | x
CCc1nc2ccc(C(=O)NCCOc3ccc(OC)cc3)cn2c1N(CC)Cc1ccc(OC)c(OC)c1 | 18.9 | x | x | x | x | x
COC(=O)c1nnn(-c2nc(N3CCOCC3)nc(N3CCOCC3)n2)c1C | 10.0 | -1.8 | i | 7.79* | 33.1* | -39.9*
CCCCN(C(=O)c1cc(S(=O)(=O)N2CCCCC2)ccc1Cl)c1c(N)n(CC(C)C)c(=O)[nH]c1=O | -9.7 | x | x | x | x | x
SMILES | TAG inh | MIN6 prolif | CHT block | CHT allo act | CHT activ conf | HEK293 MP dye
O=C(c1ccccc1-c1ccccc1)N1CCN(c2ccccn2)CC1 | x | -4.4 | i | i | 37.9* | i
Cc1c2c(n3c(nc4ccccc43)c1C#N)N(CCN(C)C)CC2 | 8.8 | 2.1 | i | 7.14* | 42.1* | -69.8*
Cn1c(N)c(C(=O)CSc2nn(-c3ccc(F)cc3)c(=S)s2)c(=O)n(C)c1=O | 2.4 | -0.3 | x | x | x | x
COc1ccccc1-c1cc(C(F)(F)F)nc(S(=O)(=O)CCCC(=O)Nc2cc(C)on2)n1 | 47.3 | -3.4 | i | i | x | x
O=C(C[C@H]1C[C@@H]2c3cc(NS(=O)(=O)c4ccccc4)ccc3O[C@@H]2[C@H](CO)O1)N1CCOCC1 | -1.3 | x | x | x | x | x
CC(C)CC(C(=O)N1CCc2ccccc2C1)N1C(=O)c2ccccc2C1=O (centres undefined) | x | -2.6 | i | i | 39.3* | i
CCCn1c(N2CCN(Cc3cccc(C)c3)CC2)nc2c1c(=O)[nH]c(=O)n2C | -5.8 | -0.4 | i | i | 12.3* | -27.6*
COc1ccc(Nc2nccc(N(C)C)c2C#N)cc1 | x | -0.1 | i | i | 49.8* | -42.4*
CCc1c(-c2ccccc2)nc2sc3c(c2c1N)CCCC3 | -8.8 | -4.0 | i | i | x | x
CC(Sc1nnnn1C1CCCC1)C(=O)Nc1cccc(S(=O)(=O)N2CCOCC2)c1 (centres undefined) | -4.7 | -2.1 | x | x | x | x
CCOc1ccc(N(C)S(=O)(=O)c2ccc3[nH]cc(C(=O)NCC4CCCO4)c(=O)c3c2)cc1 (centres undefined) | 1.2 | -1.3 | i | i | x | x
Cc1ccc2c(c1)c1c3n2CCN=C3CCC1 | 5.8 | -0.3 | i | i | x | x
Cc1ccc2nc(C)cc(Nc3ccc4c(c3)OCCO4)c2c1 | 3.1 | -0.1 | i | i | 21.2* | -44.3*
COc1ccc(C(C)=O)cc1Cn1cnc2c(cnn2C)c1=O | 1.4 | -4.2 | i | i | x | x
Cc1cc(F)ccc1NC(=O)c1ccc(NS(=O)(=O)c2cccs2)cc1 | 9.5 | x | x | x | x | x
CCOc1ccccc1NC(=O)NC(C)c1ccncc1 (centres undefined) | x | -3.5 | i | i | x | x
C=C1CCN(Cc2ccccc2)S(=O)(=O)c2ccccc21 | 10.7 | 2.2 | i | 9.03* | 26.0* | i
CCOC(=O)CC1C(=O)NCCN1C(=O)c1cc2c(=O)n3cccc(C)c3nc2s1 (centres undefined) | 5.9 | -0.7 | i | 6.76* | 16.7* | -37.1*
O=C(c1ccc(Cn2cc([N+](=O)[O-])cn2)o1)N1CCCCCC1 | 3.0 | -2.4 | i | i | x | x
COc1ccccc1CNC(=O)COC(=O)COc1ccccc1Cc1ccccc1 | 18.9 | 1.8 | i | i | x | x
Cc1ccc2ccc3ccc(C)nc3c2n1 | 37.4 | -7.7 | i | 10.5* | 67.4* | -75.1*
C[n+]1ccc(C(=O)NCCC[N+](C)(C)C)cc1/C=N/O | -6.6 | 0.1 | i | 7.35* | 43.5* | -30.7*
Cc1c(C)n(Cc2ccccc2)c2ncnc(NCCCN(C)C)c12 | x | -0.9 | i | i | 25.6* | -39*
COCOCCn1cc(CN2CCS(=O)(=O)N(Cc3ccc(-c4ccc(Cl)nc4)cc3)C(C(C)C)C2=O)nn1 (centres undefined) | -7.7 | x | x | x | x | x
COc1ccc(C(CCNCc2ccc(OC)c(OC)c2)c2ccc(F)cc2)cc1 (centres undefined) | 13.2 | -3.8 | i | 7.38* | 28.0* | i
CN1CCN(c2nc(-c3ccco3)cc(C(F)(F)F)n2)CC1 | x | 1.1 | i | i | x | x
Clc1ccccc1-c1nn2c(-c3ccccn3)nnc2s1 | x | 0.0 | i | i | 42.9* | -37.9*

From PubChem BioAssay
